HT1080-NT tox = qHTS for induction of synthetic lethality in tumor cells producing 2HG: qHTS for the HT-1080-NT fibrosarcoma cell line. HT-1080-NT fibrosarcoma viability, CellTiter-Glo ATP luminescence, 48 h. Potency, µM (highest dose often 46.1 µM), inactives show at the top dose activity, negative = less viability, actives largely listed as cytotoxic. actives 1.6% (n = 360,000);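 also: NT is the 2HG producing partner of a matched IDH1 knockdown line; potency is read from the fitted curve at half-maximal effect; 0% = DMSO-treated cells and -100% = media-only wells without cells; nearly all actives have a fitted effect of over 55% in size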
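HT-1080-NT fibrosarcoma cells (2HG-overproducing), 750 cells/well in RPMI with 5% FBS, dosed after 2 h and incubated 48 h at 37C. CellTiter-Glo luminescence normalized to DMSO and no-cell wells; concentration-response curves fitted and classed.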
IL1B secr inh = qHTS for Inhibitors of Inflammasome Signaling: IL-1-beta AlphaLISA Primary Screen; THP-1 LPS/ATP IL-1B secretion, AlphaLISA, 16 h; hits give low values; activity change, % at 57.5 µM; actives 4.7% (n = 360,000); AID 743279, 2014; in the data active = activity change below about -50%; inconclusive = mostly about -30% to -49%
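THP-1 cells pretreated 1 hr with compounds (up to 57.5 uM final), then stimulated with LPS (250 ng/mL final) plus ATP (1.25 mM final); secreted IL-1B measured by AlphaLISA after 16 hr, decreased signal indicating inhibition.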
TDP1 cell noCPT = qHTS for Inhibitors of human tyrosyl-DNA phosphodiesterase 1 (TDP1): qHTS in cells in absence of CPT; DT40 Tdp1-/- hTDP1 cells, no CPT, ATP luminescence, 48 h; Potency, µM (highest dose often 46.2 µM), for the others: top-dose activity change, negative = growth inhibition, usual class: inhibitors; actives 15% (n = 420,000); AID 686978, 2013; also: potency is read from the fitted curve at half-maximal effect; nearly all actives have a fitted effect of over 55% in size
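Chicken DT40 Tdp1-/- cells complemented with human TDP1, screened without camptothecin (DMSO vehicle only), 400 cells/well. Compounds pin-transferred, cells incubated at 37 °C for at least 48 hr. Growth read as ATP-dependent luminescence (CellTiter-Glo, 30 min at RT).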
HT1080 IDH1KD tx = qHTS for induction of synthetic lethality in tumor cells producing 2HG: qHTS for the HT-1080-IDH1KD cell line; AID 686971, 2013; Potency, µM (top dose mostly 46.1 µM), inactives show at the top dose activity, negative = toxicity, usual class: cytotoxic; actives 2% (n = 360,000); HT-1080 IDH1 knockdown viability, ATP luminescence, 48 h;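 also: potency is read from the fitted curve at half-maximal effect; 0% = DMSO wells and -100% = cell-free medium wells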
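Luminescent ATP read-out (CellTiter-Glo, 10 min at room temperature) after 48 h compound exposure at 37 °C gave viability of IDH1-knockdown HT-1080 cells. Activity was normalised to DMSO and cell-free wells, then fitted as concentration-response curves.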
DT40 TDP1 CPT = qHTS for Inhibitors of human tyrosyl-DNA phosphodiesterase 1 (TDP1): qHTS in cells in presence of CPT; chicken DT40 Tdp1-/-;hTDP1 cells + 20 nM CPT, ATP luminescence, 48 h; AID 686979, 2013; Potency, µM (top dose mostly 46.2 µM), for inactives: at the highest dose activity change, negative = growth inhibition, actives largely listed as inhibitors; actives 12% (n = 420,000); also: potency is read from the fitted curve at half-maximal effect; nearly all actives have a fitted effect of over 55% in size
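Chicken DT40 Tdp1-/- cells stably complemented with human TDP1 were seeded at 400 cells/well in medium containing 20 nM camptothecin, exposed to pin-transferred compounds, and grown at 37 °C for at least 48 hr. Viability was read as ATP luminescence.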
Active calls of the source: *; ? = inconclusive; / = not tested or not shown; [ ] = remark or other dose. Sampled rows, rich in hits. Any-hit rate of the full collection: about 19%. Unless noted, calls follow the shape of the dose curve; as a rule, active = well fitted curve in the direction sought with a large enough effect; inconclusive = small, poorly fitted or top-dose-only effect, or another doubt; inactive = no such curve, though single readings can be large; an effect the other way counts as inactive or inconclusive. Unless noted, % is scaled to controls: 0 for no effect and ±100 for the full control effect.

SMILES	HT1080-NT tox	IL1B secr inh	TDP1 cell noCPT	HT1080 IDH1KD tx	DT40 TDP1 CPT
C[C@H](NC(=O)[C@@H](N)Cc1ccc(O)cc1)C(=O)NCC(=O)N(C)[C@@H](Cc1ccccc1)C(=O)N[C@H](CO)CCS(C)=O (some centres not stated)	/	/	-23%[4.12 µM]	/	?
NC1(c2ccccc2)CCCCC1	/	/	?	/	-21%[92.5 µM]
COC(=O)[C@@]12CCCCN1[C@H](c1ccc(-c3ccc(Cl)c(Cl)c3)c(OC)c1)[C@@H]1C(=O)N(C)C(=O)[C@@H]12	-2%	-52*	10µM*	7%	12µM*
CN1C(=O)C(c2ccccc2)C(=O)N(C)C1=O	17%	-8	-5%	-1%	-2%
COC(=O)C1=CO[C@@H](C)[C@@H]2CN3CC[C@]4(C(=O)Nc5c4ccc(OC)c5OC)[C@H]3C[C@H]12	/	/	-7%[9.04 µM]	/	8%[9.04 µM]
CCC(C)NC(=O)c1c(N)n(CC2CCCO2)c2nc3ccccc3nc12 (configuration not stated)	-28%	-57*	-29%	-18%	-14%
COC(=O)C1=C(c2ccc(F)cc2OCc2ccccc2)C[C@@H]2CC[C@H]1N2C(=O)N1CCC(O)CC1	3%	-13	?	2%	?
O=C(Cn1ncc2c3ccccc3n(Cc3ccccc3F)c2c1=O)N1CCC2(CC1)OCCO2	25%	?	12µM*	15%	23µM*
COC(=O)C1=C(C)NC(C)=C(C(=O)OCC(C)=O)C1c1ccccc1[N+](=O)[O-] (configuration not stated)	/	/	12µM*	/	19µM*
Cc1noc(C(=O)Nc2sc3c(c2C#N)CCC3)c1Cl	-4%	32	?	-13%	?
COC(=O)C1=C(c2ccc3ccccc3c2)C[C@@H]2CC[C@H]1N2C(=O)NC(C)C	0%	-1	18µM*	5%	?
CC(C)(C)NCc1cccn1-c1sc2c(c1C#N)CCCC2	0%	-18	-29%	5%	?
Cc1oc(-c2cccc(Cl)c2)nc1CN1CCC(C(=O)NCCCN2CCN(c3ccc(F)cc3)CC2)CC1	/	/	2.9µM*	/	4.6µM*
O=P(Oc1ccccc1)(Oc1ccccc1)c1ccccc1	-2%	-14	16µM*	7%	?
CC1=CC(=C2C(=O)NC(=O)NC2=O)C=C(C(F)(F)F)N1Cc1ccccc1	?	10	18µM*	?	?
NC[C@H](CS(=O)(=O)O)c1ccc(Cl)cc1	/	/	-1%	/	22%
C[C@@]12CC[C@@H]3c4ccc(O)cc4C[C@H](CCCCCCCCCS(=O)CCCC(F)(F)C(F)(F)F)[C@H]3[C@@H]1CC[C@@H]2O (some centres not stated)	/	/	12µM*	/	-58%
COC(=O)[C@@H]1N=C(c2ccc(OC)cc2)O[C@]12C(=O)N(C)c1cccc(Cl)c12	18%	0	-19%	1%	9%
CC1=CC(=C2C(=O)NC(=S)NC2=O)C=C(C(F)(F)F)N1Cc1ccccc1	1.8µM*	32	1.6µM*	1.6µM*	1.6µM*
